Source: the supplement of paper PMC11624193, “Coupling cellular drug-target engagement to downstream pharmacology with CeTEAM” (Nature Communications, 2024)
Structures can show the parent of a compound that is named as a salt. Unmarked numbers belong to inactive results.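 Rule for the calls: active = log2 fold change beyond 2 SD from the library mean after excluding viability outliers; inactive = within 2 SD.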

Molecular target: PARP1 L713F-nLuc biosensor (HCT116) (UniProt P09874)
Assay: PARP1 L713F-nLuc/akaLuc ratio relative to DMSO control (biosensor stabilization) (fold change); higher = more PARP1 biosensor stabilization (target engagement / stabilizer), active = hit call of the paper
Details: stock concentration (mM; final µM = stock mM x 1): 10; 24 h

Chain of PARP1 L713F-nLuc biosensor (HCT116) (P09874 whole entry L713F, looked up): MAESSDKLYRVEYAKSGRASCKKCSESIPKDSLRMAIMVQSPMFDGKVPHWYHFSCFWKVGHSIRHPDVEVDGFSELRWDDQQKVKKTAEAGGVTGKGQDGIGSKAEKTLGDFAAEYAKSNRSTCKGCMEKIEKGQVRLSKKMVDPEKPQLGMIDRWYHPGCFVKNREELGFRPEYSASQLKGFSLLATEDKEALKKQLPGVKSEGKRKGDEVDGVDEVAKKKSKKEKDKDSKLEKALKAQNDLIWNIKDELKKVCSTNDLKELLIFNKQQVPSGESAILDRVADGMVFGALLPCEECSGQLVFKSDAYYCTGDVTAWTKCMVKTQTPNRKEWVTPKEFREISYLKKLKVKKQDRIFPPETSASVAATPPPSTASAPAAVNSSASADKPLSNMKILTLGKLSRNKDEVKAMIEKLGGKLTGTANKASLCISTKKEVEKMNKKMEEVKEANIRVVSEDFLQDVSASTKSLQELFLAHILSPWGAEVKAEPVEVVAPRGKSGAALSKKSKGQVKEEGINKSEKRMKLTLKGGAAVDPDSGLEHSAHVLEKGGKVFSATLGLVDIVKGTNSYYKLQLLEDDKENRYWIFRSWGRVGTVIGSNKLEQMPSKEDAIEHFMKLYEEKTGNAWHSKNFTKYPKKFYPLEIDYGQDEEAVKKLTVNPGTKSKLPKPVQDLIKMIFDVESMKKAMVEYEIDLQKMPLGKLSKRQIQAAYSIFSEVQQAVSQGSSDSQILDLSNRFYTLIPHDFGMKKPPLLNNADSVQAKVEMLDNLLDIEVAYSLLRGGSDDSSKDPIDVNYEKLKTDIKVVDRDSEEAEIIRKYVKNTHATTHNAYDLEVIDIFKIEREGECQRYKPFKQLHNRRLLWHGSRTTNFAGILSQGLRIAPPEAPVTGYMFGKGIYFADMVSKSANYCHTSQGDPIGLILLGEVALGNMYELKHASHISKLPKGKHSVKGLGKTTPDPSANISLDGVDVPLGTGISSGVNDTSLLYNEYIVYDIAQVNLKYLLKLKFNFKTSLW

| Structure (SMILES) | PARP1 L713F-nLuc/akaLuc ratio |
| --- | --- |
| O=C(O)CNC(=O)c1nc(Cl)c2ccccc2c1O | 0.618 |
| CN1CCN(CCOc2cc(OC3CCOCC3)c3c(Nc4c(Cl)ccc5c4OCO5)ncnc3c2)CC1 [Saracatinib (AZD0530)] | 0.92 |
| CC1(C)c2cccc(C(=O)NO)c2CN1c1cnc(C(F)(F)F)cn1 | 0.913 |
| Cc1cc(Nc2cc(N3CCN(C)CC3)nc(Sc3ccc(NC(=O)C4CC4)cc3)n2)n[nH]1 [Tozasertib] | 0.774 |
| CCC1=C[C@@H]2CN(C1)Cc1c([nH]c3ccccc13)[C@@](C(=O)OC)(c1cc3c(cc1OC)N(C)[C@H]1[C@@](O)(C(=O)OC)[C@H](OC(C)=O)[C@]4(CC)C=CCN5CC[C@]31[C@@H]54)C2 [Vinorelbine Tartrate] | 0.576 |
| O=C(c1cccc(Br)c1)N1CCC(N2CCCC2)CC1 | 0.886 |
| CC#CC(=O)N1CC[C@@H](n2c(=O)n(-c3ccc(Oc4ccccc4)cc3)c3c(N)ncnc32)C1 [ONO-4059 (GS-4059) hydrochloride] | 1.06 |
| NC(=O)c1cnc2[nH]ccc2c1N[C@@H]1[C@@H]2CC3C[C@H]1C[C@@](O)(C3)C2 [Peficitinib] | 1.02 |
| CC(C)[C@H]1C(=O)N[C@@H](CCCN=C(N)N)C(=O)NCC(=O)N[C@@H](CC(=O)O)C(=O)N[C@H](Cc2ccccc2)C(=O)N1C | 0.738 |
| CNC(=O)N1N=C(c2ccc(N3CCN(C)CC3)cc2)c2cc(OC)c(OC)cc2C[C@H]1C | 1.27 |
| O=c1cc(-c2ccc(O[C@@H]3O[C@H](CO)[C@@H](O)[C@H](O)[C@H]3O)cc2)oc2cc(O)c([C@@H]3O[C@H](CO)[C@@H](O)[C@H](O)[C@H]3O[C@@H]3OC[C@H](O)[C@H](O)[C@H]3O)c(O)c12 [Vaccarin] | 0.723 |
